Test results: PubChem BioAssay AID624296 (National Center for Advancing Translational Sciences (NCATS), 2012)
Out of some 350,000 compounds screened, about 9,900 (2.8%) were called active. About 15% were inconclusive and are not listed. Calls come from the whole dose curve; as a rule, active = well fitted activation curve with a large enough effect; inconclusive = small, poorly fitted or top-dose-only effect; inactive = no such curve, though single readings can be large or run the other way. The sample as a whole holds a higher share of actives than the screen did.

assay: A quantitative high throughput screen for small molecules that induce DNA re-replication in MCF 10a normal breast cells.; note: nearly all actives have a fitted effect of over 50% in size; for activity, positive = re-replication: % of control where 0% means no effect; details: MCF 10A DNA re-replication, Hoechst nuclear intensity, 48 h; series mostly up to 46.1 µM; activity, positive = re-replication: at the top concentration
Excerpt: H Molecular Libraries Probe Production Network [MLPCN]
NIH Chemical Genomics Center [NCGC]
Assay Provider: Melvin DePamphilis, NICHD, NIH
Eukaryotic cells normally restrict genome duplication to once per cell division. When this process is aberrant, DNA re-replication occurs when cells reinitiate DNA replication before the first round of replication is complete. DNA re-replication induces the DNA damage response, arrests cell proliferation, and triggers apoptosis. The cell cycle components cyclin A, Cdt-1, Cdc6 and geminin are critical regulators of this process and their misregulation results in DNA re-replication in normal and cancer cells. To identify compounds that induce re-replication in normal cells, an image-based assay was used to measure DNA content of nuclei, as detected by the fluorescent DNA binding dye, Hoechst. Cell nuclei were imaged by a fluorescence scanning plate imager and compounds that induce DNA re-replication were identified by the increase of nuclei with elevated fluorescence intensity
For screening, 250 cells in 5 uL/well were dispensed into black clear 1536-well plates (Aurora) using a solenoid-based dispenser. Following transfer of 23 nL compound or DMSO vehicle by a pin tool, the plates were incubated 48 hr at 37 C and 5% CO2. After addition of 1 uL/well Hoescht stain, the plates were incubated 40 min at 37 C, 5% CO2 and total intensity of fluorescent objects (nuclei) were enumerated by an Acumen Explorer Ex3 (TTP LabTech) fluorescence scanning plate imager (405 nm excitation, 500-530 nm emission).
Keywords: NIH Roadmap, MLPCN, MLI, MLSMR, qHTS, NCGC, DNA replication, cancer
Potency is the fitted concentration of half-maximal effect.

SMILES	activity, positive = re-replication	Potency
COc1ccc(C2CC(c3cccs3)=NN2c2nc(C)c(C(C)=O)s2)cc1OC (centres undefined)		3260 nM (active)
O=C1NC(=O)C(CCOc2ccccc2)(CCc2ccccc2)C(=O)N1	16.8% (inactive)	
CC(=O)OC1C([N+]2(C)CCCCC2)C[C@H]2C3CC[C@H]4C[C@H](OC(C)=O)C([N+]5(C)CCCCC5)CC4(C)C3CCC12C (some centres undefined)	-4.37% (inactive)	
Cc1nc2ccccc2c(=O)n1-c1ccc(Cl)cc1Cl	7.11% (inactive)	
COc1cc(Cn2c(N)c(C(=O)NCc3ccco3)c3nc4ccccc4nc32)cc(OC)c1OC		2310 nM (active)
COc1ccc2c(c1)NP(=S)(c1ccccc1)N2 (centres undefined)	0.0619% (inactive)	
O=c1c2ccccc2nc(-c2ccco2)n1-c1ccc(Br)cn1	28.7% (inactive)	
CCc1ccc(OCC(=O)N2CCN(CC(=O)Nc3ccccc3Cl)CC2)cc1	9.38% (inactive)	
CCNC[C@H](O)c1cccc(O)c1	2.78% [at 20.6 µM] (inactive)	
C[C@]12CC[C@H](O)CC1=C([N+](=O)[O-])CC1C2CC[C@@]2(C)C1CC[C@@H]2O (some centres undefined)	-1.74% (inactive)	
COC(=O)[C@@H]1C(OC(=O)c2ccccc2)CC2CCC1N2C (some centres undefined)	-11.5% (inactive)	
COc1cc(OC)cc(C2(C#N)CCN(C)CC2)c1	-5.67% (inactive)	
Cc1ncsc1CCCl	-2.7% (inactive)	
NC(=O)Cn1cc(C(=O)c2ccccc2F)c2ccccc21		580 nM (active)
COc1ccc2c3c1O[C@H]1C[C@@H](O)C=C[C@@]31CCN(C)C2		inactive
CCN1C(=O)NC(=O)C2(CCCC2)C1=O	1.74% (inactive)	
CCOC(=O)C1(c2ccccc2)CCN(CC(O)c2ccc(NC(C)=O)cc2)CC1 (centres undefined)	-0.895% (inactive)	

SMILES	activity, positive = re-replication	Potency
C/C(=N/O)c1ccc2ccc3ccccc3c2c1		25900 nM (active)
CCC(=O)c1ccc(OCC(=O)N2CCN(CC(=O)Nc3ccc(C)cc3)CC2)cc1	-12.2% (inactive)	
CC1CCCN1CCC(C(N)=O)(c1ccccc1)c1ccccc1 (centres undefined)	-16.2% (inactive)	
CCOc1ccc(CN(CCCl)CCCl)cc1C(=O)OC	27.9% (inactive)	
C[C@]12CCC3C(CC[C@H]4[C@H](O)[C@H](O)CC[C@]34C)C1CCC2=O (some centres undefined)	-8.95% (inactive)	
O=[N+]([O-])c1cnc2ccc3ccccc3c2c1	1.89% (inactive)	
CN(C)CC1Oc2ccccc2OC1(O)c1ccccc1 (centres undefined)		2590 nM (active)
c1cc2c(cc1C1OCC3C(c4ccc5c(c4)OCO5)OCC13)OCO2 (centres undefined)	-0.791% (inactive)	
CC1C(=O)OC2CCN3CC=C(COC(=O)C(C)(O)C1(C)O)C23 (centres undefined)	-2.57% (inactive)	
CCOC(=O)c1c(N)n(Cc2ccccc2)c2nc3ccccc3nc12	-4.73% (inactive)	
O=c1[nH]c(CN2CC=C(c3ccccc3)CC2)nc2scc(-c3cccs3)c12		25900 nM (active)
CCC1(CC(C)c2ccccc2)C(=O)NC(=O)NC1=O (centres undefined)	-24% (inactive)	
CC1CNCCN1c1ccc(Cl)cc1 (centres undefined)	2.88% (inactive)	
CC(CC(C#N)(c1ccccc1)c1ccccc1)N1CCCCC1 (centres undefined)	1.98% (inactive)	
CCOC(=O)CC(SP1(=S)OCC2(CCCCO2)C(C2CCCCO2)O1)C(=O)OCC (centres undefined)	5.67% (inactive)	
CCC1(c2ccccc2)C(=O)NC(=O)N(C)C1=O (centres undefined)	-1.92% (inactive)	
O=C(N/N=C/c1ccc([N+](=O)[O-])o1)c1cc([N+](=O)[O-])cc([N+](=O)[O-])c1O	-1.45% (inactive)	
